Screening data deposited in PubChem BioAssay by several laboratories.
MazF activator: increases E. coli MazEF RNase cleavage of RNA. FAM/BHQ RNA-DNA oligo cleavage fluorescence, 5 h. activation, % at 20 µM. P0AE70. 350,000 tested, 0.32% active; in the data active = activation above about 50%
Target sequence (P0AE70 whole entry, looked up): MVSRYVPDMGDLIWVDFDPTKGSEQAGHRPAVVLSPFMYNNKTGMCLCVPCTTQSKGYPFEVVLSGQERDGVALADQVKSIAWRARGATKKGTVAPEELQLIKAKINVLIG
BoNT-A LC inh2: inhibitors of Botulinum neurotoxin A light chain protease; multiplex microsphere protease substrate cleavage, flow cytometry; inhibition, % at 10 µM; 360,000 tested, 0.17% active; note: plate controls were buffer without enzyme for full effect and enzyme alone for no effect
Anthrax LF prot: blocks Bacillus anthracis lethal factor protease; P15917; multiplex microsphere protease cleavage assay, LF; inhibition, % at 10 µM; 360,000 tested, 0.12% active; AID 588501; note: plate controls were buffer without enzyme for full effect and enzyme alone for no effect
BoNT F protease: inhibitors of Botulinum neurotoxin F light chain protease; Multiplex microsphere protease cleavage assay, flow cytometry; inhibition, % at 10 µM; 360,000 tested, 0.22% active; AID 588497; in the data active = inhibition above about 35%, passing the limit was not always enough; inconclusive = no clear call, values can overlap the other calls; note: plate controls were buffer without enzyme for full effect and enzyme alone for no effect
Autofluor counter: compound fluorescence in toxin protease inhibitor counterscreen; compound autofluorescence counterscreen, microsphere flow cytometry; stronger effect = higher value; fluorescence intensity (no concentration beside the values); 360,000 tested, 3.1% active; AID 624483; in the data active = fluorescence intensity above about 16000; inconclusive = no clear call, values can overlap the other calls
An asterisk follows results filed as active; u = inconclusive; x = not tested or not shown; + = active, no number. Sampled rows, rich in hits. Any-hit rate of the full collection: about 3.7%. Cut-off read from the data, not from the text of the source, unless noted: active = inhibition above about 30%; inconclusive = no clear call, values can overlap the other calls; inactive = below that.

SMILES | MazF activator | BoNT-A LC inh2 | Anthrax LF prot | BoNT F protease | Autofluor counter
Cc1ccc2c(c1)N(CC(=O)N(Cc1ccc3c(c1)OCO3)CC1CCCO1)C(=O)C(C)O2 (configuration not stated) | -1 | 0 | 1 | -3 | 23947*
O=S1(=O)N[C@H](Cc2ccccc2)COc2cccc(N3CCN(Cc4ccccc4F)CC3)c21 | x | 1 | -11 | -2 | 5543
CCn1c(=O)c(C(C)=O)nc2ccccc21 | 7 | 2 | 0 | 4 | 2869
CCN1CCN(C(C(=O)NC2CCCCC2)c2cc3ccccc3o2)CC1 (configuration not stated) | x | 1 | -2 | 2 | 5862
Cc1cc(C)nc(N2CCC(C(=O)Nc3nnc(C)s3)CC2)n1 | -4 | u | -12 | 2 | 18862*
c1coc(-c2nn3c(-c4ccco4)nnc3s2)c1 | 6 | x | x | x | x
CN(C)S(=O)(=O)N1CCN(c2cccc(Cl)c2)CC1 | -5 | u | -1 | 3 | 21047*
CCOC(=O)NC(CC(=O)O)c1ccc(OC)c(OC)c1 (configuration not stated) | 5 | 0 | 0 | -1 | 16400*
Cc1nn(C(C)c2n[nH]c(=S)n2-c2cccc(Cl)c2)c(C)c1[N+](=O)[O-] (configuration not stated) | 4 | 4 | -8 | 3 | 18732*
CCn1ncc(C2=NOC(C(=O)NCc3ccccc3)C2)c1C (configuration not stated) | 3 | u | -1 | -10 | 26555*
Cc1cc(-c2ccccc2)c2c3c(c(-c4ccccc4)n2n1)c(=O)n(C)c(=O)n3C | + | -4 | -5 | -30 | 10116
Cn1c(SCC(=O)OC2CCCCC2)nnc1-c1ccc2c(c1)OCO2 | -2 | 2 | 2 | 3 | 21547*
c1coc(Cn2nnnc2CN2CCN(C3CCCC3)CC2)c1 | 102* | 0 | 1 | -8 | 2894
COCC(=O)Nc1nc2n(n1)C(c1ccccc1)CC(c1ccc(OC)cc1)N2 (configuration not stated) | 6 | 0 | 1 | 2 | 11249
COc1ccccc1Nc1nc2c(C)cccc2cc1C#N | 98* | 0 | -1 | 1 | 16724*
CCCCSc1nc2sc3c(c2c(=O)n1-c1ccc(OC)cc1)CCN(C)C3 | 15 | 6 | -16 | u | 4814
Cc1c(Cl)cccc1NC(=S)N1CCN(Cc2ccccc2)CC1 | -4 | 0 | 2 | 1 | 23770*
O=C(c1cc(C2CC2)nc2ccccc12)N1N=C(C(F)F)CC1(O)C(F)F (configuration not stated) | -6 | 3 | -10 | 2 | 18689*
CCCCCC(=C/c1ccccc1)/C=N/Nc1ccc(S(=O)(=O)N2CCOCC2)cc1[N+](=O)[O-] | 0 | 0 | -15 | -9 | 3288
Cc1cccc(C)c1-n1nnnc1C1(C)CCC(=O)N1CCCN1CCOCC1 (configuration not stated) | x | -1 | -8 | 0 | 5928
O=C(Nc1ccccc1)N1CCOCC1 | 8 | 0 | -5 | 3 | 6476
CC[N+](CC)=N/N=C1\C=CC[N+]([O-])=C1 | x | 0 | -7 | -7 | 6018
CCN(CC)C(=O)Cn1cc(C=C2C(=O)N(C)C(=O)N(C)C2=O)c2ccccc21 | -25 | -2 | -7 | -10 | 3807
CCN(CC)C(=O)c1ccc(-c2nnc(Nc3ccc(O)cc3)c3ccccc23)cc1 | 12 | -5 | -1 | 6 | 4659
O=C(CCC(=O)Nc1ccc(F)cc1)N/N=C/c1cccs1 | 8 | 0 | -1 | -9 | 6561
SMILES | MazF activator | BoNT-A LC inh2 | Anthrax LF prot | BoNT F protease | Autofluor counter
O=C(Nc1cccc(C(=O)O)c1)/C(=C\c1ccccc1)NC(=O)c1ccco1 | 7 | 0 | -8 | 0 | 3863
O=C(NCc1ccco1)c1ccccc1NS(=O)(=O)c1cccs1 | 0 | 3 | -4 | 3 | 19002*
N=C(N)Sc1nc(N2CCCCC2)nc(N2CCCCC2)n1 | 2 | 4 | 4 | 6 | 6360
COC(=O)c1cc(OC)c(OC)cc1NC(=O)c1c(-c2ccccc2Cl)noc1C | -2 | 3 | 0 | 5 | 21663*
CC(C)C(=O)Nc1nnn(C)n1 | -1 | 1 | -2 | 1 | 22504*
CCOc1ccc(C(=O)NC2CCN(S(=O)(=O)c3ccccc3)CC2)cc1 | -11 | 1 | 0 | 38* | 2800
CCOC(=O)c1sc(=S)n(-c2ccccc2Cl)c1SC | -11 | 2 | -1 | 5 | 6821
CCOc1cccc2sc(=NC(=O)c3ccc(S(=O)(=O)N4CCOCC4)cc3)n(C)c12 | -13 | 3 | 0 | 3 | 22851*
COc1cccc(C(=O)N2CCN(Cc3cccc(F)c3)CC2)c1 | -2 | -1 | 0 | -2 | 23288*
CSC1=C(C#N)C(c2ccccc2C)C(C#N)=C(N)N1 (configuration not stated) | 7 | u | 0 | -5 | 23095*
COc1cc(C2c3[nH]c4ccccc4c3CC3COC(=O)N32)cc(OC)c1O (configuration not stated) | 5 | 0 | 6 | 3 | 3721
COC(=O)/C=C(\C)NC(=O)c1cccs1 | 1 | -5 | -6 | -11 | 18031*
C=CCn1c(SCc2cccc3ccccc23)nnc1-c1cccnc1 | 0 | 2 | 2 | 3 | 21679*
COc1ccccc1NC(=O)Cc1noc(CSc2nnc(C)s2)n1 | 0 | 0 | -1 | -1 | 22803*
CCOC(=O)c1nnn(-c2nonc2N)c1CNc1ccccc1 | -3 | 0 | 0 | 6 | 5639
O=C(CSc1nc2ccccc2c(=O)n1NC(=O)Cc1ccccc1)NCCc1ccccc1 | -1 | 3 | -2 | 3 | 21231*
CCn1cc([N+](=O)[O-])c(C(=O)Nc2nc(-c3ccc(C)cc3)c(C)s2)n1 | 0 | -1 | -1 | -6 | 16716*
COc1cccc(-c2cccc3c2NC(=O)C3(C)Cc2ccccc2F)c1 (configuration not stated) | x | 0 | -4 | -5 | 2948
COc1ccc(NC(=O)CSc2nc(C)cc(C(F)(F)F)n2)cc1 | 17 | 0 | -2 | -8 | 3740
COc1ccccc1NC(=O)CN1C(=O)C2(OCCCO2)c2ccccc21 | 3 | 2 | 0 | 1 | 20250*
O=C1COc2ccccc2C(c2nc3ccccc3[nH]2)N1Cc1ccccc1 (configuration not stated) | x | 1 | -1 | 0 | 6004
O=C(Nc1ccc(CN2CCOCC2)cc1)c1cccc(F)c1 | 3 | 3 | 0 | 1 | 18588*
Cc1ccc(SCC(=O)OCC(=O)N2CCN(C(=O)c3ccco3)CC2)c(C)c1 | -15 | -5 | -3 | -3 | 7555
C#CCN1C(=O)S/C(=C\c2cc3c(cc2OC)OCO3)C1=O | 196* | 0 | 15 | u | 4454
COc1cc(-c2nc(-c3ccccc3)c(-c3cccs3)[nH]2)cc(OC)c1OC | 0 | -1 | 0 | -4 | 11656
O=C(O)c1ccc(NS(=O)(=O)/C=C/c2ccccc2)cc1O | 3 | 5 | 1 | 4 | 21416*
CN(C)/C=C/C(=O)c1cccc(Cl)c1 | 9 | -1 | -4 | -5 | 16675*
CCN(CC)S(=O)(=O)c1cccc(NC(=O)C(=O)c2c(-c3ccccc3)cc3ccccn23)c1 | -2 | -1 | -8 | -12 | 9940
